# Assay results as given in PubChem BioAssay AID1159580 (chemical genetic matrix, 2015).
# Where “and” joins values, the source holds several entries; their conditions need not be identical. Identical values can stand only once. Hit rate of the full screen: of about 5,500 compounds, about 2,000 (36%) were called active. Roughly 18% stayed inconclusive and do not appear here. This is one part of the list. Unmarked numbers belong to inactive results. Cut-off read from the data, not from the text of the source: active = normalized growth mostly below about 0.91 (no sharp cut-off); inconclusive = no clear call, values can overlap the other calls; inactive = mostly above about 0.92.
# Test: chemical genetic growth profiling, strain panel (AID 1159580);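 note: tested at 20 µM; growth read once vehicle control cultures reached saturation at 30 °C; 1 = growth at the plate median or of vehicle wells; lower values mean less growth of the strain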
# Settings: S. cerevisiae deletion strains, growth OD
compound,measurement,setting,value
CC(=O)O[C@@H]1C=C[C@@]2(C)C(C[C@@H](OC(C)=O)[C@@]3(C)C4=CC(=O)O[C@@H](c5ccoc5)[C@]4(C)CCC23)C1(C)C (stereo partly specified),normalized growth,"locus YAL013W, strain DEP1, hits give low values",1.01
same,normalized growth,"locus YAL021C, strain ccr4, hits give low values",1
same,normalized growth,"locus YAL026C, strain drs2, hits give low values",0.985
same,normalized growth,"locus YAL030W, strain snc1, hits give low values",0.99
same,normalized growth,"locus YBL061C, strain skt5, hits give low values",0.992
same,normalized growth,"locus YBR009C, strain hhf1, hits give low values",1
same,normalized growth,"locus YBR021W, strain FUR4, hits give low values",1.03
same,normalized growth,"locus YBR023C, strain chs3, hits give low values",1.01
same,normalized growth,"locus YBR171W, strain sec66, hits give low values",0.994
same,normalized growth,"locus YBR229C, strain ROT2, hits give low values",1.02
same,normalized growth,"locus YBR231C, strain swc5, hits give low values",0.99
same,normalized growth,"locus YBR279W, strain paf1, hits give low values",1
same,normalized growth,"locus YCL011C, strain gbp2, hits give low values",0.982
same,normalized growth,"locus YCL016C, strain dcc1, hits give low values",0.975
same,normalized growth,"locus YCL029C, strain bik1, hits give low values",0.0759 (active)
same,normalized growth,"locus YCL061C, strain MRC1, hits give low values",0.997
same,normalized growth,"locus YCL069W, strain vba3, hits give low values",1.02
same,normalized growth,"locus YCR088W, strain abp1, hits give low values",1.01
same,normalized growth,"locus YDL005C, strain med2, hits give low values",0.984
same,normalized growth,"locus YDL035C, strain GPR1, hits give low values",0.991
same,normalized growth,"locus YDL040C, strain nat1, hits give low values",0.993
same,normalized growth,"locus YDL074C, strain BRE1, hits give low values",0.964
same,normalized growth,"locus YDL101C, strain DUN1, hits give low values",0.998
same,normalized growth,"locus YDL134C, strain PPH21, hits give low values",1
same,normalized growth,"locus YDL185W, strain tfp1, hits give low values",0.0668 (active)
same,normalized growth,"locus YDL192W, strain arf1, hits give low values",0.0652 (active)
same,normalized growth,"locus YDR001C, strain nth1, hits give low values",0.993
same,normalized growth,"locus YDR069C, strain doa4, hits give low values",0.996
same,normalized growth,"locus YDR101C, strain arx1, hits give low values",0.0671 (active)
same,normalized growth,"locus YDR137W, strain rgp1, hits give low values",0.946
same,normalized growth,"locus YDR150W, strain NUM1, hits give low values",1.01
same,normalized growth,"locus YDR159W, strain sac3, hits give low values",0.979
same,normalized growth,"locus YDR162C, strain NBP2, hits give low values",0.964
same,normalized growth,"locus YDR195W, strain ref2",0.975
same,normalized growth,"locus YDR297W, strain sur2, hits give low values",0.981
same,normalized growth,"locus YDR318W, strain mcm21, hits give low values",0.0639 (active)
same,normalized growth,"locus YDR334W, strain swr1, hits give low values",0.988
same,normalized growth,"locus YDR335W, strain msn5, hits give low values",0.986
same,normalized growth,"locus YDR388W, hits give low values",0.0562 (active)
same,normalized growth,"locus YDR392W, strain spt3, hits give low values",0.951
same,normalized growth,"locus YDR502C, strain sam2, hits give low values",0.0613 (active)
same,normalized growth,"locus YEL003W, strain gim4, hits give low values",0.997
same,normalized growth,"locus YEL037C, strain rad23, hits give low values",1
same,normalized growth,"locus YEL061C, strain CIN8 (second series), hits give low values",0.992
same,normalized growth,"locus YEL061C, strain CIN8, hits give low values",1.02
same,normalized growth,"locus YER015W, strain faa2, hits give low values",0.991
same,normalized growth,"locus YER016W, strain bim1, hits give low values",1.01
same,normalized growth,"locus YER110C, hits give low values",0.0742 (active)
same,normalized growth,"locus YER111C, strain swi4, hits give low values",1
same,normalized growth,"locus YER155C, strain BEM2 (second series), hits give low values",1.01
same,normalized growth,"locus YER155C, strain BEM2, hits give low values",1.01
same,normalized growth,"locus YER167W, strain BCK2, hits give low values",1.01
same,normalized growth,"locus YFR010W, strain ubp6, hits give low values",1.01
same,normalized growth,"locus YGL078C, strain dbp3, hits give low values",0.0566 (active)
same,normalized growth,"locus YGL086W, strain mad1, hits give low values",0.0536 (active)
same,normalized growth,"locus YGL167C, strain pmr1, hits give low values",0.988
same,normalized growth,"locus YGL173C, strain kem1, hits give low values",1.02
same,normalized growth,"locus YGL227W, strain vid30, hits give low values",1
same,normalized growth,"locus YGL240W, strain doc1, hits give low values",1
same,normalized growth,"locus YGL248W, strain PDE1, hits give low values",1.02
same,normalized growth,"locus YGL253W, strain hxk2, hits give low values",0.971
same,normalized growth,"locus YGR078C, strain PAC10, hits give low values",1.02
same,normalized growth,"locus YGR135W, strain pre9, hits give low values",0.0645 (active)
same,normalized growth,"locus YGR229C, strain SMI1, hits give low values",0.98
same,normalized growth,"locus YGR252W, strain gcn5, hits give low values",0.164 (active)
same,normalized growth,"locus YHR013C, strain ard1, hits give low values",0.973
same,normalized growth,"locus YHR027C, strain rpn1, hits give low values",0.983
same,normalized growth,"locus YHR030C, strain SLT2, hits give low values",1.02 and 0.986
same,normalized growth,"locus YHR079C, strain IRE1 (second series), hits give low values",0.0734 (active)
same,normalized growth,"locus YHR079C, strain IRE1, hits give low values",0.986
same,normalized growth,"locus YHR094C, strain hxt1, hits give low values",0.0578 (active)
same,normalized growth,"locus YHR129C, strain ARP1, hits give low values",1.01
same,normalized growth,"locus YHR142W, strain chs7, hits give low values",0.965
same,normalized growth,"locus YHR200W, strain rpn10, hits give low values",0.0597 (active)
same,normalized growth,"locus YIL066C, strain RNR3, hits give low values",1.02
same,normalized growth,"locus YIL073C, strain SPO22, hits give low values",1.03
same,normalized growth,"locus YIL125W, strain kgd1, hits give low values",0.0589 (active)
same,normalized growth,"locus YIR030C, strain dcg1, hits give low values",0.0619 (active)
same,normalized growth,"locus YJL092W, strain hpr5, hits give low values",0.987
same,normalized growth,"locus YJL095W, strain BCK1 (second series), hits give low values",0.974
same,normalized growth,"locus YJL095W, strain BCK1, hits give low values",0.979 and 0.982
same,normalized growth,"locus YJL115W, strain asf1, hits give low values",0.99
same,normalized growth,"locus YJL129C, strain trk1, hits give low values",0.959
same,normalized growth,"locus YJL134W, strain LCB3, hits give low values",1.02
same,normalized growth,"locus YJL154C, strain vps35, hits give low values",0.989
same,normalized growth,"locus YJL164C, strain tpk1, hits give low values",1
same,normalized growth,"locus YJL166W, strain qcr8, hits give low values",1
same,normalized growth,"locus YJL168C, strain set2, hits give low values",0.0579 (active)
same,normalized growth,"locus YJL187C, strain SWE1 (second series), hits give low values",1
same,normalized growth,"locus YJL187C, strain SWE1, hits give low values",0.994
same,normalized growth,"locus YJR043C, strain POL32, hits give low values",1.04
